Screening data (PubChem)
A selection: hits, their analogues and other compounds. The true share with any hit is near 11%.
G9a block = qHTS Assay for Inhibitors of Histone Lysine Methyltransferase G9a; Potency, µM (top dose mostly 102 µM), hits mostly inhibitors; Histone-lysine N-methyltransferase EHMT2 (Homo sapiens), Q96KQ7; actives 8.8% (n = 350,000); AID 504332, 2011; G9a H3K9 monomethylation, AlphaScreen, 2 h; further: nearly all actives have a fitted effect of over 75% in size
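Enzyme 20 nM + cpd, 15 min RT; add b-H3K9 pep 500 nM / SAM 20 uM; 2 h RT; anti-H3K9me1 Ab 0.5 ug/mL + SA donor / anti-rabbit acceptor beads 20 ug/mL each, 10 min; AlphaScreen read.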
BAZ2B block = qHTS Assay for Inhibitors of BAZ2B; AlphaScreen BAZ2B-H3K14Ac peptide displacement; AID 504333, 2011; actives 4.4% (n = 360,000); Bromodomain adjacent to zinc finger domain protein 2B (Homo sapiens), Q9UIF8; Potency, µM (top dose mostly 114 µM), actives largely listed as inhibitors; further: nearly all actives have a fitted effect of over 60% in size
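Complex of BAZ2B and biotin-H3K14Ac (50 nM apiece) forms over 30 min at RT, then faces library compounds up to 110 uM for another 30 min; AlphaScreen beads added, 20 min dark incubation, luminescence read.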
VDR inhibitor = Inhibitors of the vitamin D receptor (VDR): qHTS. Vitamin D3 receptor (Homo sapiens), P11473. VDR-SRC2-3 peptide fluorescence polarization, 2 h. Potency, µM, most hits filed as inhibitors. actives 0.93% (n = 400,000)
Target sequence (P11473 whole entry, looked up): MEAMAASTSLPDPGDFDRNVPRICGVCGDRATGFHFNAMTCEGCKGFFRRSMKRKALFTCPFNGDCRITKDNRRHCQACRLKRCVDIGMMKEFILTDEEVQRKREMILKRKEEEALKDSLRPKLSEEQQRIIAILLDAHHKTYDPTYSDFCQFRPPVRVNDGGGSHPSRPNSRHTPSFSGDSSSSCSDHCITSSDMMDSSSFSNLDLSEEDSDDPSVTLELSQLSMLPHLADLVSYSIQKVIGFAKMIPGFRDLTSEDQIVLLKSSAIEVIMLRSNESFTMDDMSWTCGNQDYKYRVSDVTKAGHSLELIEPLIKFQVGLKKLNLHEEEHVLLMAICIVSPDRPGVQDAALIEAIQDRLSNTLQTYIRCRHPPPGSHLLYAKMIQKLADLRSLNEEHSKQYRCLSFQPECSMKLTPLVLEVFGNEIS
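FP read-out; VDR + SRC2-3 coactivator peptide; 23 nl compound by pintool; 2 h RT incubation; reagents held at 4 deg C, protected from light.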
PLK1 PBD inh = qHTS for Inhibitors of PLK1-PDB (polo-like kinase 1 - polo-box domain): Primary Screen. Serine/threonine-protein kinase PLK1 (Homo sapiens), P53350. Plk1 PBD binding of FITC phosphopeptide, fluorescence polarization. Potency, µM, most hits filed as inhibitors. actives 2.8% (n = 360,000). AID 720504, 2013; further: series mostly up to about 57 µM; nearly all actives have a fitted effect of over 65% in size
JMJD2A Tudor inh = qHTS Assay for Inhibitors of JMJD2A-Tudor Domain; AlphaScreen JMJD2A-Tudor / H3K4me3 peptide binding; Potency, µM (doses to about 114 µM), most hits filed as inhibitors; actives 4.4% (n = 390,000); AID 504339, 2011; further: nearly all actives have a fitted effect of over 50% in size
HP1b binding inh = HTS for Inhibitors of HP1-beta Chromodomain Interactions with Methylated Histone Tails; Chromobox protein homolog 1 (Homo sapiens), P83916; AlphaScreen HP1-beta / biotin-H3K9me3 peptide binding; Potency, µM (highest dose often 114 µM), most hits filed as inhibitors; actives 0.56% (n = 390,000); AID 540317, 2011; further: nearly all actives have a fitted effect of over 70% in size
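AlphaScreen: HP1-beta (50 nM) preformed 30 min with biotin-H3(1-18)K9me3 peptide (50 nM) in PBS pH 7.4, 0.01% Tween-20. Compound added for 30 min at RT, then streptavidin donor/nickel chelate acceptor beads (10 ug/mL) for 30 min.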
Numbers stand for hits; – = inactive; ? = inconclusive; · = no result shown; [ ] = dose if it differs, or a comment. The call rests on the fitted dose curve; in most records, active means well fitted curve in the direction sought with a large enough effect; inconclusive means small, poorly fitted or top-dose-only effect, or another doubt; inactive means no such curve, though single readings can be large; an effect the other way counts as inactive or inconclusive.

SMILES | G9a block | BAZ2B block | VDR inhibitor | PLK1 PBD inh | JMJD2A Tudor inh | HP1b binding inh
CCn1c(SCC(=O)NCc2ccc3c(c2)OCO3)nnc1-c1ccncc1 | – | – | – | – | – | –
COc1ccccc1CNCC(=O)Nc1ccc(C(F)(F)F)cc1 | 22µM | 56µM | – | – | – | –
Cc1cc(C=O)c(C)n1-c1ccc(N2CCCCC2)c([N+](=O)[O-])c1 | 13µM | 40µM | – | – | 35µM | ?
Cn1c(CCC(=O)Nc2cc(S(C)(=O)=O)ccc2Cl)nc2cc(S(=O)(=O)N3CCOCC3)ccc21 | 10µM | 79µM | – | ? | – | –
Cc1ccc(NC(=O)Nc2c(C)n(C)n(-c3ccccc3)c2=O)cc1C | – | – | ? | 21µM | 14µM | ?
CCc1cc[n+](C2=C([O-])c3ccccc3C(=O)/C2=N\S(=O)(=O)c2cccs2)cc1 | ? | ? | – | ? | 79.4µM | ?
COc1cc(C(=O)OCC(=O)NCc2ccco2)cc(OC)c1OC | – | ? | – | – | ? | –
O=C(Nc1nc2c(Cl)ccc(Cl)c2s1)C1CC1 | · | – | – | – | – | –
Nc1c2c(=O)oc(-c3ccccc3)cc2nn1-c1ccccc1 | – | – | – | – | – | –
O=C(CN1CCCCC1)Nc1c2c(nc3ccccc13)N(c1ccccc1)CC2 | 14.1µM | 56.2µM | – | – | ? | ?
O=C1C(=O)N(CCCN2CCOCC2)C(c2ccc(Cl)cc2)/C1=C(\O)c1ccc2c(c1)OCCO2 (stereo not given) | 39.8µM | – | ? | 23.8µM | 31.6µM | –
CCOCCCn1c(SC(C(=O)Nc2cc(C)ccc2C)c2ccccc2)nnc1-c1ccc(Cl)cc1 (stereo not given) | – | – | – | – | – | –
COc1ccc(CCN(C)C(=O)CSc2nnc(C3CC3)n2N)cc1OC | 39.8µM | – | – | ? | – | –
Cc1ccc(C)c(NC(=O)Cn2c(=O)n(-c3ccccc3C)c(=O)c3c2c2cc(C)ccc2n3C)c1 | – | – | – | · | – | –
O=C(Nc1cccc(Cl)c1)N1CC2CCCN2c2ccccc21 (stereo not given) | 2.24µM | 17.8µM | – | · | 14.1µM | ?
Cn1c(Sc2ccc([N+](=O)[O-])cc2C(F)(F)F)nnc1-c1ccccc1 | – | – | – | – | – | –
CC1(C)Cc2nc3oc4c(=S)nc[nH]c4c3cc2CO1 | 45µM | – | – | – | 25µM | –
O=C1C(=O)N(CCO)C(c2ccccc2)/C1=C(\O)c1ccccc1 (stereo not given) | ? | – | – | – | – | –
CC(C)Sc1nc2ccccc2[nH]1 | 56µM | – | – | – | – | –
N#CC1=C(N)NC(SCC(=O)O)=C(C#N)C12CCCC2 | 35µM | – | – | – | – | –
Cc1ccccc1NC(=O)Cc1nnc(SCC(=O)Nc2ccccc2)n1C | – | – | – | – | – | –
O=C(NCC(c1ccc2c(c1)OCO2)N1CCN(c2ccccc2)CC1)C(=O)Nc1cccc(F)c1 (stereo not given) | – | – | – | · | – | –
O=C(Nc1ccccc1)c1cc2ccccc2o1 | – | – | – | – | – | –
CCC(=O)N1CCc2cc(S(=O)(=O)NC(Cc3ccccc3)C(=O)NCc3ccc(F)cc3)ccc21 (stereo not given) | – | · | – | · | – | –
CCCCCn1c(=O)c2ccccc2n2c(=S)[nH]nc12 | 1.4µM | – | ? | 19µM | 6.3µM | –
SMILES | G9a block | BAZ2B block | VDR inhibitor | PLK1 PBD inh | JMJD2A Tudor inh | HP1b binding inh
CCc1ccccc1NC(=O)CSc1nc2n[nH]c(C)c2c(=N)n1-c1cccc(OC)c1 | – | – | – | – | – | –
COC(=O)C1=C(C(=O)OC)[C@@H]2N(Cc3ccccc3)c3ccccc3[C@@]23C[C@@H](C(=O)OC)N(C(=O)c2cc(C)oc2C)C3=N1 | · | · | – | – | – | –
NC(=O)c1cc(N)ccc1N1CCCC1 | ? | – | – | – | ? | –
O=C(NNc1nc(=O)c2cccnc2s1)c1ccccc1O | 50.1µM | · | – | 26.7µM | 50.1µM | –
NC(=O)COC(=O)c1ccc2c(c1)S(=O)(=O)c1ccccc1C2=O | – | – | – | – | – | –
Cc1ccc(-c2nn3c(C)nnc3s2)cc1NC(=O)c1ccc(-c2ccc(Cl)cc2Cl)o1 | – | ? | – | – | 63µM | –
